# Laboratory results published in PubChem BioAssay AID1645870 (National Center for Advancing Translational Sciences (NCATS), 2021).
# Values joined by “and” are separate entries in the source; they are usually repeats but may differ in a detail not shown here. Equal entries are not always repeated. The whole screen tested about 59,000 compounds, of which about 1,500 (2.5%) were called active. A call without a number means that no potency is given here. Not shown: some 10% with an inconclusive outcome. The sample holds actives, similar compounds and a random draw of the others, so the mix is not that of the screen. The call rests on the fitted dose curve; in most records, active means well fitted inhibition curve with a large enough effect; inconclusive means small, poorly fitted or top-dose-only effect; inactive means flat fitted curve, though single readings scatter. Where a structure was tested more than once in an assay, its records may differ in their call.
# Target: N-terminal Xaa-Pro-Lys N-methyltransferase 1 (Homo sapiens) (UniProt Q9BV86)
# Sequence (Q9BV86 whole entry, looked up): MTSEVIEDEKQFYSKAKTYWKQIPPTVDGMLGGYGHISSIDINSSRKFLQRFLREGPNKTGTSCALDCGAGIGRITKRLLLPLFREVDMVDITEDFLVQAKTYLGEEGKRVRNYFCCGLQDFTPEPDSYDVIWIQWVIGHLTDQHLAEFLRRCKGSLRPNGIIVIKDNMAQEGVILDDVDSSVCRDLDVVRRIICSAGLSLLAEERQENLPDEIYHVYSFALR
# Assay: Primary qHTS for Inhibitors of N-terminal methyltransferase 1 (NTMT1): MTaseGlo Assay; further: nearly all actives have a fitted effect of over 65% in size
# Conditions: NTMT1 MTase-Glo SAH luminescence, purified enzyme; series mostly up to 114 µM
# Description: Assay Submitter (PI): Rong Huang Ph.D.
# Purdue University, West Lafayette, IN 47907
# The N-terminal methytransferase 1 is the first methyltransferase that methylates protein alpha-N-amines and plays an important role in regulating cell mitosis, chromatin interactions and DNA repair. It is observed to be over-expressed in various cancer patient tissues like malignant melanoma and colorectal cancer tissues. Knockdown of NTMT1 in cancer cells causes cell mitotic defects and enhances sensitivity to DNA damaging chemotherapeutics. […] These critical cellular processes in which NTMT1 is implicated, coupled with emerging links to cellular dysfunction, strengthen the inference that NTMT1 is a compelling novel anticancer target. Progress have been made in understanding the molecular properties of NTMT1 and the biological consequences of protein alpha-N-terminal methylation, but there are no specific small molecule probes available for NTMT1 to fully characterize its MTase activity. To address this unmet need, a panel of assay is created and established to enable quantitative high-throughput screening (qHTS) for novel, potent, and selective small molecule NTMT1 inhibitors. Two orthogonal qHTS that use different reagents (ThioGlo vs. MTaseGlo) are developed for primary robotic screening against the NCATS chemical library of more than 400,000 small molecules. Identified inhibitors are reacquired, validated, and further characterized.
# MTaseGlo Assay is a luminescence screen that measure the activity of methyltransferases based on the reaction product S-adenosyl homocysteine (SAH). The substrate SAM is converted to SAH upon enzyme activation. MTase-Glo reagent and detection solution convert SAH to ATP and measure the light from the luciferase reaction.
# Materials: NTMT1 enzyme, substrate SPKRIA, control peptide RCC1-6 is provided by the Huang laboratory.
# SEQUENCE No. (e.g., 1, 2, 3, etc.); […] (e.g., Cells, Incubation, Reagent, etc.); VALUE; DESCRIPTION
# 1; Enzyme; 3 uL; Dispense enzyme mixture (final concentrations of 125 nM NTMT1 and 100 uM SAM) into Greiner 1536-well white / solid bottom assay plate (Greiner Bio One, Monroe, NC).
# 2; Compounds; 23 nL; Compounds and controls were transferred via a Kalypsys Pin Tool (Wako USA) equipped with a 1536-slotted pin array (Wako Automation, Richmond, VA)
# 3; Incubation; 15 min; Incubate at room temperature
# 4; Substrate; 1 uL; Dispense 1 uL of substrate at final concentration of 1 uM. Buffer solution was dispensed in control wells. The assay plate was covered with metal lids.
# 5; Incubation; 30 min; Incubate at room temperature, protected from lights.
# 6; Reagent; 1 uL; Dispensed 5x MTase-Glo detection reagent (R) into the assay plate. The plate was covered with metal lids.
# 7; Incubation; 30 min; Incubate the assay plates at room temperature in the dark to allow for SAH to be converted to ADP.
# 8; Reagent; 5 uL; Dispense 5 uL of 1x MTase-Glo Detection Solution (R) to allow for ADP to be converted to ATP which was then detected with a luciferase reaction.
# 9; Centrifuge; 15 sec; Centrifuge the assay plate for 15 seconds at 1000 RPM.
# 10; Incubation; 30 min; Assay plates were incubation at room temperature in the dark.
# 11; Detection; Luminescence; Plates were read on ViewLux detector (PerkinElmer). Data were normalized to no-enzyme (0% activity) and no-inhibitor (DMSO; 100%) controls, and the resulting percent inhibition data were fitted to a 4-parameter Hill equation using GraphPad Prism.
# Potency means the concentration at half of the fitted maximal effect.
row,Structure (SMILES),Potency
1,Cc1ccc(C)c(NC(=O)Cn2ccn(-c3ccc(F)cc3)c(=O)c2=O)c1,inactive
2,O=C(Nc1nc2c(s1)CCCC2)c1ccccc1F,35.5 µM (active)
3,O=C(CNC(=O)c1ccc(Cl)c(C(F)(F)F)c1)OC(C(=O)Nc1cc(C(F)(F)F)ccc1Cl)c1ccccc1 (configuration not stated),inactive
4,C=C1C[C@@H]2CC[C@@]34C[C@H]5O[C@H]6[C@@H](O3)[C@H]3O[C@H](CC[C@@H]3O[C@H]6[C@H]5O4)CC(=O)C[C@@H]3[C@@H](OC)[C@@H](C[C@H](O)CN)O[C@H]3C[C@H]3O[C@@H](CC[C@@H]1O2)C[C@@H](C)C3=C,inactive
5,CCNC(=O)C#Cc1ccc2c(C(=Nc3ccc(CN(C)C)cc3)c3ccccc3)c(O)[nH]c2c1,31.6 µM (active)
6,CCOC(=O)C1CCN(C(=O)C(C)(C)NC(=O)Nc2ccc(F)c(F)c2)CC1,inactive
7,O=C(OCC#CCSc1nnc(-c2ccco2)o1)c1ccc(F)cc1,inactive
8,Cc1ccc(S(=O)(=O)Nc2ccccc2C(=O)Nc2ncc(-c3ccccc3)s2)cc1,inactive
9,COc1cc(NS(=O)(=O)c2ccc(C)cc2)ccc1C(=O)Nc1nc(-c2ccccc2)cs1,inactive
10,CCOc1ccc(NC(=O)c2c(NCc3cccc(OC)c3OC)sc3c2CCC3)cc1,inactive
11,Oc1ccc(/C=C/c2c(F)cccc2F)c2cccnc12,inactive
12,Cc1ccccc1-c1ccc(NC(=O)c2cccs2)cn1,inactive
13,CCCN(CCC)CCCNC(=O)Cn1ncc2c3ccccc3n(Cc3ccccc3)c2c1=O,inactive
14,CC[C@H](Nc1ncnc2nc[nH]c12)c1oc2ccccc2c(=O)c1-c1cccc(F)c1,inactive
15,Cc1cc(-c2nnc3n2CCCCC3)c(C)n1-c1ccc(C(F)(F)F)cc1,inactive
16,OCc1cnc(SCc2ccc(F)cc2)n1Cc1ccc(F)cc1,89.1 µM (active)
17,COc1ccc(OCC(=O)Nc2cccc(C(=O)OCc3cc(=O)n4nc(C)sc4n3)c2)cc1,50.1 µM (active)
18,Cc1ccc(C(=O)Nc2cccc(C(F)(F)F)c2)cc1Nc1nc(-c2cccnc2)nc2c1cnn2C,inactive and 21.5 µM (active)
19,COc1ccc(C(=O)N(Cc2ccccc2)Cc2ccc(OC)c(COc3ccc(NC(C)=O)cc3)c2)c(O)c1,inactive

row,Structure (SMILES),Potency
1,O=[S+]([O-])(c1ccc(OC(F)(F)F)cc1)N1CCN([S+](=O)([O-])c2ccc3c(c2)OCCO3)CC1,inactive
2,Cc1ccc(Nc2c(-c3ccc(C)s3)nc3ccccn23)cc1,inactive
3,CCOc1ccc(CCNC(=O)c2cnon2)cc1OCC,inactive
4,CN(C)CC(=O)NC1CCCc2c1cnn2-c1ccc(F)cc1F (configuration not stated),inactive
5,O=C1CC(c2c[nH]c3ccc(F)cc23)C(=O)N1 (configuration not stated),inactive
6,CS(=O)(=O)c1ccc(C(=O)OCC(=O)N2CCC(c3ccccc3)CC2)cc1[N+](=O)[O-],inactive
7,Cc1ccc(OCCn2c(CCNC(=O)c3ccccc3C(F)(F)F)nc3ccccc32)cc1,inactive
8,O=S(=O)(NC1CCN(S(=O)(=O)c2ccc3c(c2)OCCO3)CC1)c1c(F)cccc1F,inactive
9,O=C(Nc1ccc2ccccc2c1)Nc1nnc(-c2ccc(O)cc2)s1,inactive
10,Fc1ccccc1-c1ccc(Nc2nc(-c3ccncc3)nc3ccccc23)cc1F,inactive
11,Cc1c(Cl)cccc1S(=O)(=O)Nc1nc(CCN2CCOCC2=O)cs1,inactive
12,Cc1noc(C)c1-c1ccc2ncnc(NCc3ccc(F)c(F)c3)c2c1,inactive
13,c1nc(N2CCOCC2)c2cc(-c3ccc4c(c3)OCO4)ccc2n1,12.6 µM (active)
14,Cc1ccc(-n2ncc3c(NCCCn4ccnc4)ncnc32)cc1Cl,44.7 µM (active)
15,O=C(NCCc1nc2ccccc2n1CCOc1cccc(Br)c1)C1CCCCC1,inactive
16,Cc1ccc(OCCn2c(CCNC(=O)Cc3cccc4ccccc34)nc3ccccc32)cc1,inactive
17,O=C(Nc1ccc(Cl)c(Cl)c1)Nc1nnc(C2CCCCC2)s1,inactive
18,COc1cccc(C(=O)Nc2nnc(S(=O)(=O)N3CCOCC3)s2)c1,inactive
19,Cc1cccc(C(=O)Nc2ccc(S(=O)(=O)N3CCCCC3c3cccnc3)cc2)c1 (configuration not stated),inactive

row,Structure (SMILES),Potency
1,N#Cc1ccc(N[S+](=O)([O-])c2ccc(Nc3nc(-c4ccccc4)cs3)cc2)cc1,inactive
2,O=S1(=O)N=C(Oc2cccc(Br)c2)c2ccccc21,inactive
3,CCn1c(=O)c2cc(C(=O)NCCc3ccc(Cl)cc3)sc2c2ccccc21,inactive
4,COc1cccc(OC2=NS(=O)(=O)c3ccccc32)c1,inactive
5,CCN(CC)CCNC(=O)Cn1ncc2c3ccccc3n(Cc3ccccc3C)c2c1=O,89.1 µM (active)
6,COc1ccc(C[C@H](C(=O)O)N2C(=O)c3ccc(C(=O)O)cc3C2=O)cc1,inactive
7,Cc1cc(-c2nnc3n2CCCCC3)c(C)n1-c1cccc(Cl)c1,inactive
8,O=C(C[C@H]1CC[C@@H](C(=O)Nc2ccc(S(=O)(=O)Nc3nccs3)cc2)C1)c1ccccc1,inactive
9,CCOc1ccc(NC(=O)c2c(NC(=O)Cc3ccccc3)sc3c2CCCCC3)cc1,44.7 µM (active)
10,O=C1CCc2cc(S(=O)(=O)Nc3cccc(Oc4ccccc4)c3)ccc2N1,inactive
11,CC(C)(c1ccc(OCC(O)CO)cc1)c1ccc(OCC(O)CCl)cc1 (configuration not stated),inactive
12,CCCn1c(C)nc2c(NCCCCN(CC)CC)nc(C)nc21,inactive
13,Cc1cccc(N2CCN(C(=O)c3cc4c(=O)oc5ccccc5c4s3)CC2C)c1 (configuration not stated),inactive
14,CC(C)(C)OC(=O)N1CCN(c2ccc(NCc3ccc4c(-c5ccc(F)cc5)cc(=O)oc4c3)cc2)CC1,inactive
15,CCOc1cc(C(C)(C)C)ccc1C1=N[C@@](C)(c2ccc(Cl)cc2)[C@@](C)(c2ccc(Cl)cc2)N1C(=O)N1CCN(CC(=O)N2CCOCC2)CC1,inactive
16,O=C1CCCC2=C1[C@@]1(CCC(c3ccccc3)C1)N=C(Nc1nc3ccccc3o1)N2 (some centres not stated),inactive
17,COc1ccc(C2Nc3ccccc3C(=O)N2Cc2cccc(OC)c2OC)cc1COc1c(C)cc(NC(C)=O)cc1C (configuration not stated),inactive
18,CN(C)[S+](=O)([O-])c1ccc(-c2ccc(=O)n(CC(=O)NCCc3ccccc3)n2)cc1,inactive
19,CCN(CC)CCNC(=O)c1cc(S(C)(=O)=O)ccc1OC,inactive
